Records with an inconclusive call do not appear. Activity calls are given as the source filed them. Calls come from the whole dose curve; as a rule, active = well fitted curve in the direction sought with a large enough effect; inconclusive = small, poorly fitted or top-dose-only effect, or another doubt; inactive = no such curve, though single readings can be large; an effect the other way counts as inactive or inconclusive.
Key:
HEK293T [1] = experiment: qHTS assay to identify novel small-molecules to repurpose for Merkel cell carcinoma treatment (AID 1296009); conditions: MCC and control cell lines, CellTiter-Glo viability, 72 h; at 44.8 µM (top of the series) unless noted; note: nearly all actives have a fitted effect of over 60% in size
Summary of the method: (§1)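 Luminescence from CellTiter-Glo, read 10 min after addition at room temperature, reported viability following a 72 hr, 37 degree celsius treatment with NPC or MIPE compounds in titration; values normalized to plate controls.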

MCC-13 = experiment: as above; conditions: MCC and control cell lines, CellTiter-Glo viability, 72 h; series mostly up to 46 µM
Summary of the method: as §1

MCC-26 = experiment: as above; conditions: MCC and control cell lines, CellTiter-Glo viability, 72 h; series mostly up to 46 µM
Summary of the method: as §1

MKL-1 = experiment: as above; conditions: MCC and control cell lines, CellTiter-Glo viability, 72 h; series mostly up to 46 µM
Summary of the method: as §1

MKL-2 = experiment: as above; conditions: MCC and control cell lines, CellTiter-Glo viability, 72 h; series mostly up to 46 µM
Summary of the method: as §1

UISO = experiment: as above; conditions: MCC and control cell lines, CellTiter-Glo viability, 72 h; series mostly up to 46 µM
Summary of the method: as §1

C33A = experiment: Primary qHTS to identify gynecologic anti-cancer compounds using libraries of approved drugs and bioactive compounds (AID 1345084); conditions: Gynecologic cancer cell panel viability, ATPlite luminescence, 48 h; series mostly up to 57.5 µM; note: nearly all actives have a fitted effect of over 55% in size
Summary of the method: (§2)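 Five-point cytotoxicity, 48 h drug exposure at 37 C, 5% CO2, on cells seeded 16 h beforehand. ATP content read by ATPlite luminescence.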

CAOV3 = experiment: as above; conditions: Gynecologic cancer cell panel viability, ATPlite luminescence, 48 h; series mostly up to 57.5 µM
Summary of the method: as §2

CASKI = experiment: as above; conditions: Gynecologic cancer cell panel viability, ATPlite luminescence, 48 h; series mostly up to 57.5 µM
Summary of the method: as §2

Es-2 = experiment: as above; conditions: Gynecologic cancer cell panel viability, ATPlite luminescence, 48 h; series mostly up to 57.5 µM
Summary of the method: as §2

HeLa = experiment: as above; conditions: Gynecologic cancer cell panel viability, ATPlite luminescence, 48 h; series mostly up to 57.5 µM
Summary of the method: as §2

Hek293T [2] = experiment: as above; conditions: Gynecologic cancer cell panel viability, ATPlite luminescence, 48 h, control line for the selectivity index; series mostly up to 57.5 µM
Summary of the method: as §2

JEG-3 = experiment: as above; conditions: Gynecologic cancer cell panel viability, ATPlite luminescence, 48 h; series mostly up to 57.5 µM
Summary of the method: as §2

OV90 = experiment: as above; conditions: Gynecologic cancer cell panel viability, ATPlite luminescence, 48 h; series mostly up to 57.5 µM
Summary of the method: as §2

PA-1 = experiment: as above; conditions: Gynecologic cancer cell panel viability, ATPlite luminescence, 48 h; series mostly up to 57.5 µM
Summary of the method: as §2

SKOV3 = experiment: as above; conditions: Gynecologic cancer cell panel viability, ATPlite luminescence, 48 h; series mostly up to 57.5 µM
Summary of the method: as §2

Tov-21-G = experiment: as above; conditions: Gynecologic cancer cell panel viability, ATPlite luminescence, 48 h; series mostly up to 57.5 µM
Summary of the method: as §2

WaGa = experiment: qHTS assay to identify novel small-molecules to repurpose for Merkel cell carcinoma treatment (AID 1296009); conditions: MCC and control cell lines, CellTiter-Glo viability, 72 h; series mostly up to 46 µM; note: nearly all actives have a fitted effect of over 60% in size
Summary of the method: as §1

Measured: Potency

COc1ccc(CCN(C)CCCN2CCc3cc(OC)c(OC)cc3CC2=O)cc1OC
not listed: WaGa
inactive: all other assays above

O=C(O)CCNC(=O)c1ccccc1
not listed: MCC-26 | CAOV3
inactive: all other assays above

Cc1ccccc1OCC(O)CO (centres undefined)
not listed: HEK293T [1]
inactive: all other assays above

CC(=O)NC(=O)c1ccccc1O
not listed: HEK293T [1] | SKOV3
inactive: all other assays above

Cc1cccc(C)c1NC(=O)CN1CCCCCC1
not listed: HEK293T [1] | SKOV3
inactive: all other assays above

CC(C)Cc1ccc(CC(=O)O)cc1
not listed: HEK293T [1]
inactive: all other assays above

Cc1ccc(S(=O)(=O)NC(=O)NC2CCCC2)cc1
not listed: HEK293T [1] | SKOV3
inactive: all other assays above

CC(=O)NO
not listed: HEK293T [1]
inactive: all other assays above

CN(Cc1ccc(C(C)(C)C)cc1)Cc1cccc2ccccc12
not listed: HEK293T [1]
inactive: all other assays above

CC1CCc2c(N3CCC(O)CC3)c(F)cc3c(=O)c(C(=O)O)cn1c23 (centres undefined)
not listed: HEK293T [1]
inactive: all other assays above

CC(C)(C)NC[C@H](O)COc1nsnc1N1CCOCC1
not listed: HEK293T [1] | SKOV3
inactive: all other assays above

N[C@H](C(=O)O)[C@@H](O)c1ccc(O)c(O)c1
not listed: HEK293T [1]
inactive: all other assays above

CCOC(=O)Nc1ccc2c(c1)N(C(=O)CCN1CCOCC1)c1ccccc1S2
not listed: HEK293T [1]
inactive: all other assays above

O=C(O)P(=O)(O)O
not listed: HEK293T [1]
inactive: all other assays above

COc1ccc(C(Cl)=C(c2ccc(OC)cc2)c2ccc(OC)cc2)cc1
not listed: HEK293T [1] | SKOV3
inactive: all other assays above

— PubChem BioAssay (NCATS)
